Experimental data as given in the supplement of paper PMC8975748.
Where a name gives a salt, the structure may show the parent alone. ± gives the standard deviation of the averaged measurements.

Experiments:
[1] = test system: Saccharomyces cerevisiae BY4741 SeMeCo community; test: z-score of prototroph abundance vs DMSO median; higher = larger share of this subpopulation than in DMSO controls; settings: 10 µM; 24 h; SM minimal medium; subpopulation (auxotrophy): Prototroph
How it was run: (§1)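 Automated confocal microscopy of paraformaldehyde-fixed cells was used to follow a Saccharomyces cerevisiae BY4741 community carrying four plasmids, each restoring one auxotrophy and encoding a distinct fluorescent protein. The community was pre-grown overnight to OD600 1.0, diluted to 0.3, and added at 70 µl to 384-well plates acoustically predosed with library drugs (10 µM final) for 24 h of growth in minimal SM medium. Single-auxotroph fluorescent strains set thresholds and autofluorescence correction, and each subpopulation's abundance was scored as a z-score against the vehicle-well median.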

[2] = test system: Saccharomyces cerevisiae BY4741 SeMeCo community; test: z-score of subpopulation abundance vs DMSO median, subpopulation auxotrophic for M; higher = larger share of this subpopulation than in DMSO controls; settings: 10 µM; 24 h; SM minimal medium; subpopulation (auxotrophy): M
How it was run: as §1

[3] = test system: Saccharomyces cerevisiae BY4741 SeMeCo community; test: z-score of subpopulation abundance vs DMSO median, subpopulation auxotrophic for L; higher = larger share of this subpopulation than in DMSO controls; settings: 10 µM; 24 h; SM minimal medium; subpopulation (auxotrophy): L
How it was run: as §1

[4] = test system: Saccharomyces cerevisiae BY4741 SeMeCo community; test: z-score of subpopulation abundance vs DMSO median, subpopulation auxotrophic for U; higher = larger share of this subpopulation than in DMSO controls; settings: 10 µM; 24 h; SM minimal medium; subpopulation (auxotrophy): U
How it was run: as §1

[5] = test system: Saccharomyces cerevisiae BY4741 SeMeCo community; test: z-score of subpopulation abundance vs DMSO median, subpopulation auxotrophic for LU; higher = larger share of this subpopulation than in DMSO controls; settings: 10 µM; 24 h; SM minimal medium; subpopulation (auxotrophy): LU
How it was run: as §1

[6] = test system: Saccharomyces cerevisiae BY4741 SeMeCo community; test: z-score of subpopulation abundance vs DMSO median, subpopulation auxotrophic for LM; higher = larger share of this subpopulation than in DMSO controls; settings: 10 µM; 24 h; SM minimal medium; subpopulation (auxotrophy): LM
How it was run: as §1

[7] = test system: Saccharomyces cerevisiae BY4741 SeMeCo community; test: z-score of subpopulation abundance vs DMSO median, subpopulation auxotrophic for HM; higher = larger share of this subpopulation than in DMSO controls; settings: 10 µM; 24 h; SM minimal medium; subpopulation (auxotrophy): HM
How it was run: as §1

[8] = test system: Saccharomyces cerevisiae BY4741 SeMeCo community; test: z-score of subpopulation abundance vs DMSO median, subpopulation auxotrophic for HU; higher = larger share of this subpopulation than in DMSO controls; settings: 10 µM; 24 h; SM minimal medium; subpopulation (auxotrophy): HU
How it was run: as §1

[9] = test system: Saccharomyces cerevisiae BY4741 SeMeCo community; test: z-score of subpopulation abundance vs DMSO median, subpopulation auxotrophic for UM; higher = larger share of this subpopulation than in DMSO controls; settings: 10 µM; 24 h; SM minimal medium; subpopulation (auxotrophy): UM
How it was run: as §1

[10] = test system: Saccharomyces cerevisiae BY4741 SeMeCo community; test: z-score of subpopulation abundance vs DMSO median, subpopulation auxotrophic for HL; higher = larger share of this subpopulation than in DMSO controls; settings: 10 µM; 24 h; SM minimal medium; subpopulation (auxotrophy): HL
How it was run: as §1

[11] = test system: Saccharomyces cerevisiae BY4741 SeMeCo community; test: z-score of subpopulation abundance vs DMSO median, subpopulation auxotrophic for HLU; higher = larger share of this subpopulation than in DMSO controls; settings: 10 µM; 24 h; SM minimal medium; subpopulation (auxotrophy): HLU
How it was run: as §1

[12] = test system: Saccharomyces cerevisiae BY4741 SeMeCo community; test: z-score of subpopulation abundance vs DMSO median, subpopulation auxotrophic for HLM; higher = larger share of this subpopulation than in DMSO controls; settings: 10 µM; 24 h; SM minimal medium; subpopulation (auxotrophy): HLM
How it was run: as §1

[13] = test system: Saccharomyces cerevisiae BY4741 SeMeCo community; test: z-score of subpopulation abundance vs DMSO median, subpopulation auxotrophic for HLUM; higher = larger share of this subpopulation than in DMSO controls; settings: 10 µM; 24 h; SM minimal medium; subpopulation (auxotrophy): HLUM
How it was run: as §1

[14] = test system: Saccharomyces cerevisiae BY4741 SeMeCo community; test: mean cell size (pixel area) (pixels); higher = larger cells; settings: 10 µM; 24 h; SM minimal medium
How it was run: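 Plates of 384 wells were acoustically predosed with drug at a final 10 µM in SM medium, and 70 µl of a Saccharomyces cerevisiae BY4741 preculture diluted from OD600 = 1.0 to OD600 = 0.3 was added for 24 h. The yeast formed a four-plasmid fluorescent community in which each plasmid complements one auxotrophy and carries a fluorescent marker. Fixed cells were imaged by automated confocal microscopy and analysed in Harmony for mean cell pixel area per well. Values are means of 3 replicates. Same SeMeCo high-content imaging drug screen: Selleck FDA-approved drugs at 10 µM, 24 h in SM medium, 384-well plates, 3 replicates.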

[15] = test system: Saccharomyces cerevisiae BY4741 SeMeCo community; test: z-score of subpopulation abundance vs DMSO median, subpopulation auxotrophic for H; higher = larger share of this subpopulation than in DMSO controls; settings: 10 µM; 24 h; SM minimal medium; subpopulation (auxotrophy): H
How it was run: as §1

[16] = test system: Saccharomyces cerevisiae BY4741 SeMeCo community; test: z-score of subpopulation abundance vs DMSO median, subpopulation auxotrophic for HUM; higher = larger share of this subpopulation than in DMSO controls; settings: 10 µM; 24 h; SM minimal medium; subpopulation (auxotrophy): HUM
How it was run: as §1

[17] = test system: Saccharomyces cerevisiae BY4741 SeMeCo community; test: z-score of subpopulation abundance vs DMSO median, subpopulation auxotrophic for LUM; higher = larger share of this subpopulation than in DMSO controls; settings: 10 µM; 24 h; SM minimal medium; subpopulation (auxotrophy): LUM
How it was run: as §1

Structure (SMILES)	z-score of prototroph abundance [1]	z-score of subpopulation abundance [2]	z-score of subpopulation abundance [3]	z-score of subpopulation abundance [4]	z-score of subpopulation abundance [5]	z-score of subpopulation abundance [6]	z-score of subpopulation abundance [7]	z-score of subpopulation abundance [8]	z-score of subpopulation abundance [9]	z-score of subpopulation abundance [10]	z-score of subpopulation abundance [11]	z-score of subpopulation abundance [12]	z-score of subpopulation abundance [13]	mean cell size [14]	z-score of subpopulation abundance [15]	z-score of subpopulation abundance [16]	z-score of subpopulation abundance [17]
CC(=O)OCC1=C(C(=O)O)N2C(=O)C(NC(=O)CSC(=NC(C)C)NC(C)C)C2SC1 (stereo not drawn) [Cefathiamidine]	0.65	-0.3	-0.86	0.86	-0.47	-1.11	-0.6	-0.62	0.84	-1.06	-1.21	-1.16	-1.54	–	–	–	–
c1ccc(C2CN3CCSC3=N2)cc1 (stereo not drawn) [Tetramisole HCl]	–	-0.44	0.54	-0.11	-0.21	0.13	-0.54	0.01	0.02	–	0.35	–	0.92	11.9 ± 0.12	-0.14	-0.09	0.46
CO/N=C(\C(=O)N[C@@H]1C(=O)N2C(C(=O)O)=C(CSc3nnnn3C)CS[C@H]12)c1csc(N)n1 [Cefmenoxime hydrochloride]	-0.33	0.36	-0.06	-0.34	0.37	0.27	0.28	-0.46	0.4	-0.51	-0.51	–	-0.52	12.5 ± 0.38	0.02	-0.02	-0.46
C[C@H]1COc2c(N3CCN(C)CC3)c(F)cc3c(=O)c(C(=O)O)cn1c23 [Levofloxacin]	1.06	0	-0.45	-0.46	-0.77	-0.53	-0.49	-0.62	-0.89	-0.59	-0.56	–	-0.96	12.4 ± 0.19	-0.42	-0.88	-1.11
Cc1c(C(N)=O)cc([N+](=O)[O-])cc1[N+](=O)[O-] [Dinitolmide]	-0.01	-0.14	0.45	0.48	1.05	0.46	-0.5	0.78	0.34	–	-0.18	-0.3	0.38	–	-0.33	–	-0.13
CCCCCc1ccc(C)cc1O [Amylmetacresol]	-0.1	-0.65	0.4	0.39	0.24	-0.71	-0.5	-0.1	-0.13	-0.02	0.35	–	0.41	–	-0.64	-0.2	0.11
CN1CCCN=C1/C=C/c1cccc(O)c1 [Oxantel Pamoate]	1.15	1.17	–	-1.1	-0.45	-0.51	-0.6	-0.96	–	-0.28	-0.35	-0.2	-0.41	12.6 ± 0.29	0.29	-1.13	-1.13
CN1CCN(C2=Nc3cc(Cl)ccc3Nc3ccccc32)CC1 [Clozapine]	0.32	-0.47	-0.41	0.17	-1.03	–	-0.07	-0.45	0.28	–	-0.01	–	-0.29	–	-0.49	–	0.32
CC1(C)S[C@@H]2[C@H](NC(=O)[C@H](N)c3ccc(O)cc3)C(=O)N2[C@H]1C(=O)O [Amoxicillin]	-0.05	0.35	-0.63	–	0.41	–	0.32	0.65	0.46	-0.54	0.39	–	0.49	12.6 ± 0.28	0.05	0.4	–
O=C(CCCN1CCC(O)(c2ccc(Cl)cc2)CC1)c1ccc(F)cc1 [Haloperidol]	0.57	-0.16	0.68	–	-0.75	–	–	-0.95	–	0.01	0.13	–	0.12	12.4 ± 0.2	-0.68	-0.8	-0.06
Clc1ccc(COC(Cn2ccnc2)c2ccc(Cl)cc2Cl)cc1 (stereo not drawn) [Econazole]	-7.96	-1.6	-1.62	–	-0.93	-1.56	2.71	5.61	9.39	12.8	4.6	–	–	11.9 ± 0.17	20.3	–	–
NCCNc1ccc(NCCN)c2c1C(=O)c1ccncc1C2=O [Pixantrone Maleate]	3.16	-11.8	1.31	2.84	2.14	–	-5.86	4.69	-7.68	9.63	7.46	–	-1.46	11.8 ± 0.17	3.74	-5.6	-4.09
Clc1ccc(CCC(Cn2ccnc2)Sc2c(Cl)cccc2Cl)cc1 (stereo not drawn) [Butoconazole nitrate]	-7.6	-9.08	–	1.85	1.13	-0.84	1.46	13.3	0.67	14.5	12.5	20.2	20.4	12.5 ± 0.15	30.8	5.03	0.2
CCN1CCCC1CNC(=O)c1cc(S(N)(=O)=O)ccc1OC (stereo not drawn) [Sulpiride]	0.51	0.12	–	-0.56	-0.37	-0.86	-0.46	-0.14	-0.33	-0.63	-1.3	0.14	0.02	12.54 ± 0.037	-0.37	-0.68	0.04
COc1cc2c(cc1OC)C(=O)C(CC1CCN(Cc3ccccc3)CC1)C2 (stereo not drawn) [Donepezil]	-0.18	1.61	–	-1.17	0.06	0.51	0.52	-0.92	–	–	-0.33	-0.14	0.22	12.14 ± 0.068	-0.21	-0.13	0.47
CN(CCOc1ccc(NS(C)(=O)=O)cc1)CCc1ccc(NS(C)(=O)=O)cc1 [Dofetilide]	0.39	-0.18	–	0.48	0.5	0.47	-0.88	0.18	0.1	-0.22	-0.23	-0.86	-0.1	12.4 ± 0.18	–	0.21	-0.27
